Source: the supplement of paper PMC12067926

Tests used:
Assay in all cases: relative growth (AUC of 72 h growth curve relative to DMSO control, dAUC) (ratio); higher = more growth (less inhibition), active = hit call of the paper
Conditions in all cases: 20 µM;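 active = growth AUC significantly below the DMSO wells by Dunnett test; inactive = the rest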
[1] = tested on: Aeromonas 1 (Aeromonas sp. AE235)
Summary of the method: (§1)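 For relative growth (dAUC), the spline-integrated area under the growth curve was divided by the mean of the DMSO controls. Results were averaged over three biological replicates. Each replicate used a 1:100 dilution, into 96-well plates holding each chemical at 20 µM (1% DMSO), of isolates from Icelandic stream sediments and Silwood Park soil or whole sediment communities that had been grown to carrying capacity in Luria–Bertani medium. Plates were shaken briefly before each hourly A600 reading over 72 h.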

[2] = tested on: Aeromonas 2 (Aeromonas sobria)
Summary of the method: as §1

[3] = tested on: Aeromonas 3 (Aeromonas popoffii)
Summary of the method: as §1

[4] = tested on: Argrobacterium 1 (Agrobacterium sp.)
Summary of the method: as §1

[5] = tested on: Arthrobacter 1 (Arthrobacter humicola)
Summary of the method: as §1

[6] = tested on: Arthrobacter 2 (Arthrobacter humicola)
Summary of the method: as §1

[7] = tested on: Arthrobacter 3 (Arthrobacter sp.)
Summary of the method: as §1

Community 4 = tested on: Community 4
Summary of the method: as §1

Community 6 = tested on: Community 6
Summary of the method: as §1

Community 7 = tested on: Community 7
Summary of the method: as §1

Community 8 = tested on: Community 8
Summary of the method: as §1

Community 9 = tested on: Community 9
Summary of the method: as §1

[8] = tested on: Flavobacterium 1 (Flavobacterium glaciei)
Summary of the method: as §1

[9] = tested on: Flavobacterium 2 (Flavobacterium succinicans)
Summary of the method: as §1

[10] = tested on: Hymenobacter 1 (Hymenobacter glaciei)
Summary of the method: as §1

[11] = tested on: Microbacterium 1 (Microbacterium arborescens)
Summary of the method: as §1

[12] = tested on: Neobacillus 1 (Neobacillus soli)
Summary of the method: as §1

[13] = tested on: Oryzobacter 1 (Oryzobacter terrae)
Summary of the method: as §1

[14] = tested on: Paenibacillus 1 (Paenibacillus castaneae)
Summary of the method: as §1

Measured: relative growth

CCCCN(CCCC)SN(C)C(=O)Oc1cccc2c1OC(C)(C)C2
inactive: [1] 1.06 | [2] 1.03 | [3] 1.05 | [4] 1.07 | [5] 1.23 | [6] 0.838 | [7] 0.966 | Community 4 0.917 | Community 6 0.92 | Community 7 1.13 | Community 8 1.01 | Community 9 0.884 | [8] 0.925 | [9] 0.985 | [10] 1.13 | [11] 1.01 | [12] 0.952 | [13] 1.2 | [14] 1.12

Cc1ccc(/N=C/N(C)/C=N/c2ccc(C)cc2C)c(C)c1
inactive: [1] 0.991 | [2] 0.995 | [3] 1 | [4] 0.984 | [5] 0.964 | [6] 0.821 | [7] 1.04 | Community 4 0.905 | Community 6 0.969 | Community 7 1.16 | Community 8 1.05 | Community 9 0.961 | [8] 1.02 | [9] 1 | [10] 1.04 | [11] 1.05 | [12] 0.964 | [13] 1.03 | [14] 0.969

C#CCN1C(=O)COc2cc(F)c(N3C(=O)C4=C(CCCC4)C3=O)cc21
inactive: [1] 0.987 | [2] 0.969 | [3] 0.982 | [4] 0.996 | [5] 1.03 | [6] 0.974 | [7] 0.979 | Community 4 0.951 | Community 6 0.959 | Community 7 1.07 | Community 8 1.01 | Community 9 0.923 | [8] 0.957 | [9] 0.977 | [10] 1.06 | [11] 1.04 | [12] 1.01 | [13] 1.04 | [14] 0.935

C[N+]1(C)CCCCC1
inactive: [1] 1.03 | [2] 1.01 | [3] 1.02 | [4] 0.994 | [5] 1.08 | [6] 0.96 | [7] 1.04 | Community 4 1.09 | Community 6 1.07 | Community 7 0.992 | Community 8 0.99 | Community 9 1.06 | [8] 1.03 | [9] 1.03 | [10] 1.08 | [11] 0.951 | [12] 1 | [13] 1.06 | [14] 1

N#CCNC(=O)c1cnccc1C(F)(F)F
inactive: [1] 1.01 | [2] 0.97 | [3] 1.03 | [4] 0.992 | [5] 0.965 | [6] 0.882 | [7] 0.96 | Community 4 0.954 | Community 6 0.919 | Community 7 1.01 | Community 8 0.986 | Community 9 0.902 | [8] 0.973 | [9] 0.944 | [10] 0.973 | [11] 1.01 | [12] 0.935 | [13] 1.09 | [14] 0.935

O=C(O)CNCP(=O)(O)O
inactive: [1] 0.998 | [2] 1 | [3] 1.03 | [4] 1.01 | [5] 0.952 | [6] 1.04 | [7] 1.04 | Community 4 1.03 | Community 6 1.07 | Community 7 1.06 | Community 8 1.04 | Community 9 1.04 | [8] 0.964 | [9] 1.02 | [10] 1.11 | [11] 1.05 | [12] 1.04 | [13] 1.02 | [14] 0.969

O=C(NC(=O)c1c(F)cccc1F)Nc1ccc(OC(F)(F)C(F)OC(F)(F)F)c(Cl)c1 (configuration not stated)
inactive: [1] 0.958 | [2] 0.975 | [3] 0.988 | [4] 0.995 | [5] 0.843 | [6] 0.911 | [7] 0.942 | Community 4 0.934 | Community 6 0.934 | Community 7 1.11 | Community 8 0.997 | Community 9 0.925 | [8] 0.951 | [9] 0.969 | [10] 0.944 | [11] 1.05 | [12] 0.888 | [13] 0.958 | [14] 0.957

CNC(=O)/C=C(\C)OP(=O)(OC)OC
inactive: [1] 0.951 | [2] 0.972 | [3] 0.995 | [4] 0.984 | [5] 0.943 | [6] 0.906 | [7] 0.94 | Community 4 0.942 | Community 6 0.973 | Community 7 1.14 | Community 8 0.954 | Community 9 0.956 | [8] 0.897 | [9] 0.954 | [10] 0.933 | [11] 0.986 | [12] 0.937 | [13] 1.11 | [14] 0.944
